# Screens (PubChem BioAssay)
# Most compounds without a hit are left out; they make up all but 2.3% or so of the library.
# CHT PAM = allosteric activators of human choline transporter CHT; 0.49% of 310,000 active; B-score at 10 µM; AID 488977; CHT-expressing cells, membrane potential dye, choline EC20; hits give high values; LV-AA mutant CHT in HEK293 cells; Q9GZV3;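 active = initial fluorescence not abnormally high and integrated response B-score, plate-corrected, over 3 SD above library mean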
# ANO1 activ = activates or potentiates the mouse TMEM16A chloride channel; Q8BHY3; HEK293 TMEM16A/YFP-H148Q/I152L, iodide quench fluorescence; hits give low values; 0.3% of 340,000 active; B-score at 10 µM;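 active = fluorescence-ratio B-score plate-corrected deviation score at least 3 library SD below zero, with starting fluorescence score within 5 deviations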;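 note: channel opened by trigger with iodide after compound preincubation; score built on the fluorescence ratio of max minus min over baseline; more negative score means more quench and so TMEM16A activation or potentiation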
# Target sequence (Q8BHY3 whole entry, looked up): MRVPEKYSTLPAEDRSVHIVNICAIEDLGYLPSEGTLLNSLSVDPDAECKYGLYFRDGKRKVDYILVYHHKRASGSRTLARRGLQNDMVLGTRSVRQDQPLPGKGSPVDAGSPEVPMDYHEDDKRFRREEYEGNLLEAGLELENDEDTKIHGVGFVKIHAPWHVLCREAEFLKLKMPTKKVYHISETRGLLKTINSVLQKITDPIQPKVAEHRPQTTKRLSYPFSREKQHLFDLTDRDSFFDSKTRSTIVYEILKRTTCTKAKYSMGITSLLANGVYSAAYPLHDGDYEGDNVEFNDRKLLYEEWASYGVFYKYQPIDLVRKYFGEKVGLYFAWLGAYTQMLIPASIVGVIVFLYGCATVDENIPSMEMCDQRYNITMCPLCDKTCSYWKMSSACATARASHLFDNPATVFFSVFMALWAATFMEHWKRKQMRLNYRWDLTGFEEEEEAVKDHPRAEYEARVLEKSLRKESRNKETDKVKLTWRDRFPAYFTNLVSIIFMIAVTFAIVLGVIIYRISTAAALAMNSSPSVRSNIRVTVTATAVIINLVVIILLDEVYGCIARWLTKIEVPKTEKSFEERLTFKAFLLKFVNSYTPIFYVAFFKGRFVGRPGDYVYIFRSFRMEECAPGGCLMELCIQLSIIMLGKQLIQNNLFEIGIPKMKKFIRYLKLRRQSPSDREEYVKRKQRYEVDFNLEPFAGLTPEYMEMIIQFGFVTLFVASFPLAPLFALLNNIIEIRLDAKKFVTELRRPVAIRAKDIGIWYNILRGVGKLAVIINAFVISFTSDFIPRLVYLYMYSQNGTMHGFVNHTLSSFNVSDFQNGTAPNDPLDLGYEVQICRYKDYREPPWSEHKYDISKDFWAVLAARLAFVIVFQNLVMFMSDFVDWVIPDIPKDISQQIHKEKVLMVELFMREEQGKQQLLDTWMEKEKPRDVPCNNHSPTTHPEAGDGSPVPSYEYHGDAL
# ANO1 block = mouse TMEM16A channel inhibition, primary screen; HEK293 TMEM16A/YFP iodide influx fluorescence, ionomycin; normalized B-score (activity score, 25-100; higher = stronger inhibition) at 10 µM; 1.2% of 310,000 active; AID 588511;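 active = ratio plate-corrected score three or more library SD toward inhibition, starting fluorescence score within five deviations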;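 note: score derived from kinetic fluorescence span divided by baseline fluorescence per well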
# CHT block = inhibitors of human choline transporter CHT; Q9GZV3; CHT-expressing cells, membrane potential dye, choline response; hits give low values; B-score at 10 µM; 0.86% of 310,000 active;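 active = B-score over 3 SD under the library average, and starting fluorescence ratio not unusually high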;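 note: choline stimulus applied at its EC90 after an EC20 pre-addition; B-score computed on integrated fluorescence ratio after choline addition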
# TMEM16A reconf = re-confirmation of mouse TMEM16A chloride channel inhibitors. shares compounds with ANO1 block. HEK293 TMEM16A/YFP-H148Q, iodide quench fluorescence; ionomycin added to raise cell calcium. inhibition, % at 10 µM. 39% of 2,300 active. AID 652189;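 active = mean duplicate percent inhibition, scaled so buffer wells are 0 and the reference blocker 100, over three buffer SD above buffer mean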
# HEK293 Ca mobil = alters calcium mobilization in TMEM16A HEK293 cells, counter-screen | 2% of 2,300 active | shares compounds with ANO1 block | TMEM16A/YFP HEK293, Fluo4 calcium mobilization | calcium response (% of ionomycin), % at 10 µM;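 active = duplicate-averaged calcium signal over 20% of the ionomycin maximum, relative to buffer baseline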;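 note: each well's signal is peak minus trough fluorescence divided by its pre-addition baseline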
# YFP-HEK293 quench = acts in parental YFP-HEK293 cells lacking TMEM16A, counter-screen; shares compounds with ANO1 block; 2,300 tested, under 10 active; iodide YFP quench, ionomycin; YFP ratio F(max-min)/F0 at 10 µM;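 active = yellow fluorescent protein signal ratio exceeding the buffer control mean by over 5 SD of those controls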;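 note: ratio is mean of duplicate wells from kinetic YFP trace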
# ClC-1 inh = selectivity of TMEM16A inhibitors: inhibition of rat ClC-1 chloride channel | shares compounds with ANO1 block | CHO ClC-1-YFP, iodide influx fluorescence quench; iodide control reads 0, buffer control 100 | ratio percent, % at 10 µM | 2,300 tested, under 10 active | AID 652236;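 active = duplicate-mean ratio percent above the mean of iodide-only control wells, which defines zero, plus 5 of their SD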;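 note: higher percent means stronger block of ClC-1 iodide influx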
# Hits are given with their value; - = inactive; . = not tested or not shown; ! = a repeat was not active.
SMILES,CHT PAM,ANO1 activ,ANO1 block,CHT block,TMEM16A reconf,HEK293 Ca mobil,YFP-HEK293 quench,ClC-1 inh
CCOC(=O)Nc1sc(C)nc1-c1ccccc1,-,-,-,-,.,.,.,.
O=c1c2ccccc2c(C=Nc2cccc(O)c2)c(O)n1-c1ccc2c(c1)OCO2,-,-,25,-,-,-,-,-
COc1ccc(CC(=O)Nc2nc(-c3ccc(OC)c(OC)c3)cs2)cc1OC,-,-,25,-,35%,-,-,-
CN(C(=O)COC(=O)c1ccccc1OCc1ccc(F)cc1)C1CCS(=O)(=O)C1 (stereo not given),.,-,.,.,.,.,.,.
Cc1ccc(Cl)cc1N1CCN(C(=O)c2cc3c(=O)[nH]c4ccccc4c3n2C)CC1,-,-,25,-,38%,-,-,-
Cc1ccc(-c2nc3cnccn3c2Nc2ccc3c(c2)OCO3)cc1,-,-,-,-,.,.,.,.
CCc1ccccc1NC(=O)CN(C)C(=O)COC(=O)c1ccco1,.,-,.,.,.,.,.,.
Cc1ccc2cc(C#N)c(N3CCCC3)nc2c1C,-,.,-,-,.,.,.,.
O=C(O)CSc1nnc(COc2ccccc2)n1-c1ccccc1,-,-,-,-,.,.,.,.
Cc1ccc(Nc2nc(COC(=O)C3CC3)cs2)cc1,-,-,100,-,21%,-,-,-
Cc1ccc2c(CN3CCOCC3)cc(=O)oc2c1C,-,-,-,-,.,.,.,.
O=S(=O)(Nc1cccnc1)c1cc(Cl)ccc1Cl,-,-,-,-,.,.,.,.
CNS(=O)(=O)c1cccc(C(=O)OCC(=O)/C=C2/N(C)c3ccccc3C2(C)C)c1,-,-,-,-,21%,-,-,-
CCNS(=O)(=O)c1ccc(CCC(=O)N2CCN(Cc3ccccc3)CC2)cc1,-,-,-,-,.,.,.,.
CCC(C(=O)N1CCN(C(=O)c2ccco2)CC1)c1ccccc1 (stereo not given),-,-,100,-,-,-,-,-
Cc1ccsc1CN(C)C(=O)CN1C(=O)NC(c2ccccc2)(c2ccccc2)C1=O,.,-,.,.,.,.,.,.
CCOc1cc(C(=O)Nc2cc(C)ccn2)cc(OCC)c1OCC,-,-,100,-,-,-,-,-
CC(C)CC1NC(=O)C(CC(C)C)N(CO)C1=O (stereo not given),.,-,.,.,.,.,.,.
COc1ccccc1S(=O)(=O)Cc1ccc(C(=O)NCCCN2CCN(c3ccc(F)cc3)CC2)o1,-,-,-,-,.,.,.,.
Cc1ccc(S(=O)(=O)N(C)C)cc1NC(=O)C(C)N(C)CCOc1ccc(Cl)cc1 (stereo not given),-,-,25,-,-,-,-,-
COc1cc(S(=O)(=O)N2CCCN(C)CC2)ccc1NC(C)=O,-,-,-,-,.,.,.,.
COc1ccccc1CC(=O)Nc1nc(-c2ccc(F)c(F)c2)cs1,-,-,-,-,.,.,.,.
O=C(OCC(=O)N1CCc2ccccc21)c1c2c(nc3ccccc13)CCCCC2,-,-,100,-,-,-,-,-
Cc1ccc2nc(CCc3ccc(N)cc3)[nH]c2c1,-,-,-,-,.,.,.,.
Cc1ccc(C(=O)NC(=S)NNC(=O)c2cccc([N+](=O)[O-])c2)cc1,-,-,-,-,.,.,.,.
CCOC(=O)c1cc(C)n(S(=O)(=O)c2ccc(C)cc2)c1C,-,-,100,-,18%,-,-,-
c1ccc(-c2cn(-c3ccccc3)c3[n+]2CCCS3)cc1,-,-,-,-,.,.,.,.
Cc1cccc(NC(=S)NNC(=O)c2ccc(O)cc2O)c1C,-,-,-,-,.,.,.,.
C=Cn1cc[n+](CC(=O)c2ccc(C)cc2)c1,-,-,-,-,.,.,.,.
